# Measured values as given in PubChem BioAssay (Tox21).
# “And” between values parts separate entries of the source, which are not always exact repeats. Equal values may be shown once. Inconclusive results are not listed. Entries that show only a call come without a potency. Some compounds were tested as several samples or in several runs, with calls that do not always agree. The source made the active and inactive calls. Calls come from the whole dose curve; as a rule, active = well fitted curve in the direction sought with a large enough effect in the repeat runs; inconclusive = weak or mixed curves; inactive = no such curve, though single readings can be large; an effect the other way counts as inactive or inconclusive.
# Columns and labels:
# [1] = A CellTox Green Cytotoxicity Assay to monitor cytotoxicity in HEK293 cells - 40 hour (AID 1224871); note: nearly all actives have a fitted effect of over 45% in size; note: potency is the fitted concentration of half-maximal effect
# Procedure, shortened: (§1)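 Fluorescence intensity, read at 0, 8, 16, 24, 32 and 40 h of compound treatment, reflected dye binding to DNA of dead HEK293 cells; compounds (23 nL, DMSO) were added 5 h after plating cells with reagent.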
# [2] = qHTS RealTime-Glo MT Cell Viability Assay in HEK293 cells - 16 hour (AID 1224872); note: nearly all actives have a fitted effect of over 50% in size; note: potency is the fitted concentration of half-maximal effect
# Procedure, shortened: (§2)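 Cells + reagent dispensed (600 cells/well, HEK293) → 5 h at 37 C/5% CO2 → 23 nL compound in DMSO pinned → 40 h at 37 C → luminescence read at 0, 8, 16, 24, 32, 40 h.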
# [3] = qHTS RealTime-Glo MT Cell Viability Assay in HEK293 cells - 40 hour (AID 1224874); conditions: RealTime-Glo luminescence; max response: stronger effect = lower value; note: nearly all actives have a fitted effect of over 50% in size; note: potency is the fitted concentration of half-maximal effect
# Procedure, shortened: (§3)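 Viable HEK293 cells reduce a cell-permeant prosubstrate; the product diffuses out and is consumed by NanoLuc in the medium to give light. Compounds went in after a 5 h incubation and plates were read over the treatment course.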
# [4] = A CellTox Green Cytotoxicity Assay to monitor cytotoxicity in HEK293 cells - 24 hour (AID 1224875); note: nearly all actives have a fitted effect of over 45% in size; note: potency is the fitted concentration of half-maximal effect
# Procedure, shortened: as §1
# [5] = qHTS RealTime-Glo MT Cell Viability Assay in HepG2 cells - 32 hour (AID 1224877); note: nearly all actives have a fitted effect of over 55% in size; note: potency is the fitted concentration of half-maximal effect
# Procedure, shortened: (§4)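 Real-time, nonlytic viability: 600 HepG2 cells/well mixed with NanoLuc enzyme plus prosubstrate; 5 h settle, compound (DMSO) added by pintool; luminescence monitored over 40 h at 37 C.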
# [6] = A CellTox Green Cytotoxicity Assay to monitor cytotoxicity in HepG2 cells - 24 hour (AID 1224878); note: nearly all actives have a fitted effect of over 45% in size; note: potency is the fitted concentration of half-maximal effect
# Procedure, shortened: (§5)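 Using 1536-well format, dye-containing HepG2 suspension was seeded, allowed 5 h at 37 C/5% CO2, dosed by pintool with compounds, positive and negative controls, and imaged for fluorescence across 40 h.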
# [7] = A CellTox Green Cytotoxicity Assay to monitor cytotoxicity in HepG2 cells - 40 hour (AID 1224879); note: nearly all actives have a fitted effect of over 40% in size; note: potency is the fitted concentration of half-maximal effect
# Procedure, shortened: as §5
# [8] = qHTS RealTime-Glo MT Cell Viability Assay in HEK293 cells - 0 hour (AID 1224880); note: top concentration of the series differs between compounds; nearly all actives have a fitted effect of over 45% in size
# Procedure, shortened: as §3
# [9] = A CellTox Green Cytotoxicity Assay to monitor cytotoxicity in HEK293 cells - 32 hour (AID 1224881); note: nearly all actives have a fitted effect of over 40% in size; note: potency is the fitted concentration of half-maximal effect
# Procedure, shortened: as §1
# [10] = A CellTox Green Cytotoxicity Assay to monitor cytotoxicity in HepG2 cells - 0 hour (AID 1224882); note: nearly all actives have a fitted effect of over 35% in size
# Procedure, shortened: as §5
# [11] = A CellTox Green Cytotoxicity Assay to monitor cytotoxicity in HepG2 cells - 32 hour (AID 1224883); note: nearly all actives have a fitted effect of over 50% in size; note: potency is the fitted concentration of half-maximal effect
# Procedure, shortened: as §5
# [12] = A CellTox Green Cytotoxicity Assay to monitor cytotoxicity in HEK293 cells - 8 hour (AID 1224884); note: nearly all actives have a fitted effect of over 35% in size
# Procedure, shortened: as §1
# [13] = qHTS RealTime-Glo MT Cell Viability Assay in HepG2 cells - 16 hour (AID 1224885); note: nearly all actives have a fitted effect of over 50% in size; note: potency is the fitted concentration of half-maximal effect
# Procedure, shortened: as §4
# [14] = qHTS RealTime-Glo MT Cell Viability Assay in HEK293 cells - 8 hour (AID 1224887); note: nearly all actives have a fitted effect of over 50% in size; note: potency is the fitted concentration of half-maximal effect
# Procedure, shortened: as §3
# [15] = A CellTox Green Cytotoxicity Assay to monitor cytotoxicity in HEK293 cells - 16 hour (AID 1224888); note: nearly all actives have a fitted effect of over 35% in size; note: potency is the fitted concentration of half-maximal effect
# Procedure, shortened: as §1
# [16] = qHTS RealTime-Glo MT Cell Viability Assay in HepG2 cells - 0 hour (AID 1224889); note: nearly all actives have a fitted effect of over 50% in size
# Procedure, shortened: as §4
# [17] = A CellTox Green Cytotoxicity Assay to monitor cytotoxicity in HepG2 cells - 8 hour (AID 1224890); note: nearly all actives have a fitted effect of over 45% in size; note: potency is the fitted concentration of half-maximal effect
# Procedure, shortened: as §5
# [18] = qHTS RealTime-Glo MT Cell Viability Assay in HepG2 cells - 8 hour (AID 1224873); note: nearly all actives have a fitted effect of over 55% in size; note: potency is the fitted concentration of half-maximal effect
# Procedure, shortened: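 Real-time viability: cells seeded at 600 per well together with NanoLuc and cell-permeant prosubstrate, compounds added after 5 h incubation. Luminescence tracked at 0, 8, 16, 24, 32 and 40 h of exposure.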
# [19] = A CellTox Green Cytotoxicity Assay to monitor cytotoxicity in HepG2 cells - 16 hour (AID 1224876); note: nearly all actives have a fitted effect of over 45% in size
# Procedure, shortened: as §5
# [20] = qHTS RealTime-Glo MT Cell Viability Assay in HEK293 cells - 24 hour (AID 1224886); note: nearly all actives have a fitted effect of over 50% in size; note: potency is the fitted concentration of half-maximal effect
# Procedure, shortened: as §2
structure (smiles),measurement,setting,value
CCOP(=S)(OCC)Oc1ccc2c(C)c(Cl)c(=O)oc2c1,Potency,[1],inactive
same,Potency,[2],14 µM (active) and 43.6 µM (active) and inactive
same,Potency,[3],12.4 µM (active) and 43.6 µM (active)
same,max response,[3],-24.9% (inactive)
same,Potency,[4],inactive
same,Potency,[5],inactive
same,Potency,[6],inactive
same,Potency,[7],inactive
same,outcome,[8],inactive
same,Potency,[9],inactive
same,Potency,[10],inactive
same,Potency,[11],inactive
same,Potency,[12],inactive
same,Potency,[13],inactive
same,Potency,[14],12.4 µM (active) and 38.9 µM (active) and inactive
same,Potency,[15],inactive
same,Potency,[16],inactive
same,Potency,[17],inactive
CCCC[N+]1(C)CCCC1,Potency,[1],inactive
same,Potency,[2],inactive
same,Potency,[18],inactive
same,max response,[3],0.73% (inactive) [middle of 7 runs]
same,Potency,[4],inactive
same,Potency,[19],inactive
same,Potency,[5],inactive
same,Potency,[6],inactive
same,Potency,[7],inactive
same,outcome,[8],inactive
same,Potency,[9],inactive
same,Potency,[10],inactive
same,Potency,[11],inactive
same,Potency,[12],inactive
same,Potency,[13],inactive
same,Potency,[20],inactive
same,Potency,[14],inactive
same,Potency,[15],inactive
same,Potency,[16],inactive
same,Potency,[17],inactive
CC[N+](CC)(CC)CC,Potency,[1],inactive
same,Potency,[2],inactive
same,Potency,[18],inactive
same,max response,[3],2.86% (inactive) and 1.18% (inactive) and -0.431% (inactive)
same,Potency,[4],inactive
same,Potency,[5],inactive
same,Potency,[6],inactive
same,Potency,[7],inactive
same,outcome,[8],inactive
same,Potency,[9],inactive
same,Potency,[10],inactive
same,Potency,[11],inactive
same,Potency,[12],inactive
same,Potency,[13],inactive
same,Potency,[20],inactive
same,Potency,[14],inactive
same,Potency,[15],inactive
same,Potency,[16],inactive
same,Potency,[17],inactive
CC(=O)[O][Hg][c]1ccccc1,Potency,[1],433 nM (active) and 1.1 µM (active) and 213 nM (active)
same,Potency,[2],344 nM (active) and 1.1 µM (active) and 268 nM (active)
same,Potency,[18],1.93 µM (active) and 1.74 µM (active) and 1.07 µM (active)
same,Potency,[3],306 nM (active) and 977 nM (active) and 213 nM (active)
same,Potency,[4],863 nM (active) and 1.38 µM (active) and 1.07 µM (active)
same,Potency,[5],1.72 µM (active) and 1.95 µM (active) and 1.07 µM (active)
same,Potency,[6],1.93 µM (active) and 2.45 µM (active) and 1.34 µM (active)
same,Potency,[7],1.22 µM (active) and 1.95 µM (active) and 1.07 µM (active)
same,outcome,[8],inactive
same,Potency,[9],611 nM (active) and 977 nM (active) and 213 nM (active)
same,Potency,[10],inactive
same,Potency,[11],1.53 µM (active) and 1.95 µM (active) and 1.07 µM (active)
same,Potency,[12],inactive
same,Potency,[13],1.72 µM (active) and 1.74 µM (active) and 1.07 µM (active)
same,Potency,[20],344 nM (active) and 1.1 µM (active) and 239 nM (active)
same,Potency,[14],433 nM (active) and 1.55 µM (active) and 425 nM (active)
same,Potency,[15],1.9 µM (active)
same,Potency,[16],inactive
same,Potency,[17],2.73 µM (active) and 2.19 µM (active) and 1.2 µM (active)
C1CCC(NC2CCCCC2)CC1,Potency,[1],inactive
same,Potency,[2],inactive
same,max response,[3],3.03% (inactive) and 3.3% (inactive) and 2.02% (inactive)
same,Potency,[4],inactive
same,Potency,[19],inactive
same,Potency,[5],inactive
same,Potency,[6],inactive
same,Potency,[7],inactive
same,outcome,[8],inactive
same,Potency,[9],inactive
same,Potency,[10],inactive
same,Potency,[11],inactive
same,Potency,[12],inactive
same,Potency,[13],inactive
same,Potency,[20],inactive
same,Potency,[14],inactive
same,Potency,[15],inactive
same,Potency,[16],inactive
same,Potency,[17],inactive
CCC[N+]1(C)CCCC1,Potency,[1],inactive
same,Potency,[2],inactive
same,Potency,[18],inactive
same,Potency,[4],inactive
same,Potency,[19],inactive
same,Potency,[5],inactive and 49.3 µM (active)
same,Potency,[6],inactive
same,Potency,[7],inactive
same,outcome,[8],inactive
same,Potency,[9],inactive
same,Potency,[10],inactive
same,Potency,[11],inactive
same,Potency,[12],inactive
same,Potency,[13],inactive
same,Potency,[20],inactive
same,Potency,[14],inactive
same,Potency,[15],inactive
same,Potency,[16],inactive
same,Potency,[17],inactive
CCn1cc[n+](C)c1C,Potency,[1],inactive
same,Potency,[2],inactive
same,Potency,[18],inactive
same,max response,[3],-4.04% (inactive) and 1.14% (inactive) and -16.1% (inactive)
same,Potency,[4],inactive
same,Potency,[19],inactive
same,Potency,[5],inactive
same,Potency,[6],inactive
same,Potency,[7],inactive
same,outcome,[8],inactive
same,Potency,[9],inactive
same,Potency,[10],inactive
same,Potency,[11],inactive
same,Potency,[12],inactive
same,Potency,[13],inactive
same,Potency,[14],inactive
same,Potency,[15],inactive
same,Potency,[16],inactive
same,Potency,[17],inactive
O=C(O)CC(O)(CC(=O)O)C(=O)O,Potency,[1],inactive
same,Potency,[2],inactive
same,Potency,[18],inactive
same,max response,[3],6.24% (inactive) and 7.96% (inactive) and 3.83% (inactive)
same,Potency,[4],inactive
same,Potency,[19],inactive
same,Potency,[5],inactive
same,Potency,[6],inactive
same,Potency,[7],inactive
same,outcome,[8],inactive
same,Potency,[9],inactive
same,Potency,[10],inactive
same,Potency,[11],inactive
same,Potency,[12],inactive
same,Potency,[13],inactive
same,Potency,[14],inactive
same,Potency,[15],inactive
same,Potency,[16],inactive
same,Potency,[17],inactive
CNC,Potency,[1],inactive
same,Potency,[2],inactive
same,Potency,[18],inactive
same,max response,[3],5.34% (inactive) and 10.3% (inactive)
same,Potency,[4],inactive
same,Potency,[19],inactive
same,Potency,[5],inactive
same,Potency,[6],inactive
same,Potency,[7],inactive
same,outcome,[8],inactive
same,Potency,[9],inactive
same,Potency,[10],inactive
same,Potency,[11],inactive
same,Potency,[12],inactive
same,Potency,[13],inactive
same,Potency,[14],inactive
same,Potency,[15],inactive
same,Potency,[16],inactive
same,Potency,[17],inactive
